The source of these data is PubChem BioAssay (EPA / NIEHS).

In test [1] the target is human Peroxisome Proliferator-activated Receptor delta (PPARd), PPARD (gene 5467) (UniProt Q03181). The experiment in a line: ATG_PPARd_TRANS: Attagene TRANS-FACTORIAL HepG2 Assay for human Peroxisome Proliferator-activated Receptor delta (PPARd) (AID 2283002). The essentials:
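Fluorescence from capillary electrophoresis of labelled RT-PCR reporter fragments gives the signal; DMSO sets baseline. Cells: HepG2 transiently carrying GAL4-UAS reporter units plus chimeric nuclear receptor-Gal4 proteins, exposed to chemicals for 24 h.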

The target of test [2] is Peroxisome proliferator-activated receptor gamma (Homo sapiens) (UniProt P37231). In words: ATG_PPARg_TRANS: Attagene TRANS-FACTORIAL HepG2 Assay for human Peroxisome Proliferator-activated Receptor-gamma (PPARg) (AID 2283007). In a few lines:
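Chimeric NR-Gal4 transactivation is measured in transiently transfected HepG2 cells by reporter mRNA induction at 24 h. Detection uses RT-PCR with fluorescent labelling and capillary electrophoresis; DMSO defines baseline.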

Test [3] has as its target Nuclear receptor subfamily 1 group I member 2 (Homo sapiens) (UniProt O75469). In words: ATG_PXR_TRANS: Attagene TRANS-FACTORIAL HepG2 Assay for human Pregnane X Receptor (PXR) (AID 2283008). The essentials: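 Trans-factorial format: exogenous NR-Gal4 fusion activity, not endogenous factor, in transfected human HepG2 liver cells. After 24 h dosing, RNA isolated, reverse-transcribed, amplified and resolved by capillary electrophoresis; induction scored versus DMSO.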

Test [4] addresses human RAR-related Orphan Receptor gamma (RORg), RORC (gene 6097) (UniProt P51449). The experiment in a line: ATG_RORg_TRANS: Attagene TRANS-FACTORIAL HepG2 Assay for human RAR-related Orphan Receptor gamma (RORg) (AID 2283011). In a few lines: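 First, HepG2 liver cells were transfected with GAL4-UAS-driven reporter constructs and the RORg-Gal4 fusion. Next, they were treated with chemical for 24 h. Finally, reporter mRNA was quantified by RT-PCR and capillary electrophoresis, with upward activity fitted against DMSO.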

Test [5] addresses Retinoic acid receptor RXR-alpha (Homo sapiens) (UniProt P19793). The experiment in a line: ATG_RXRa_TRANS: Attagene TRANS-FACTORIAL HepG2 Assay for human Retinoid X Receptor alpha (RXRa) (AID 2283012). In a few lines:
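Chimeric NR-GAL4 trans-activation in HepG2, 24 h treatment; reporter transcripts quantified by fluorescence on capillary electrophoresis, analysed for upward change from DMSO.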

Test [6] addresses human RAR-related Orphan Receptor beta (RORb), RORB (gene 6096) (UniProt Q92753). In words: ATG_RORb_TRANS: Attagene TRANS-FACTORIAL HepG2 Assay for human RAR-related Orphan Receptor beta (RORb) (AID 2283010). The essentials: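 Multiplexed transcription-factor reporter assay: HepG2 cells transiently carrying NR-Gal4/GAL4-UAS constructs, 24 h treatment, mRNA quantified by RT-PCR plus capillary electrophoresis fluorescence; activity scored as induction over DMSO.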

Records with an inconclusive call do not appear. Active and inactive are the calls of the source. The calls were made as follows: active = hit-call score of the fitted dose curve at least 0.9, where 1 is the maximum; inconclusive = response in the unintended direction; inactive = score below 0.9.

Retinoic acid receptor RXR-alpha (Homo sapiens), sequence (P19793 whole entry, looked up, the tested form may be a part): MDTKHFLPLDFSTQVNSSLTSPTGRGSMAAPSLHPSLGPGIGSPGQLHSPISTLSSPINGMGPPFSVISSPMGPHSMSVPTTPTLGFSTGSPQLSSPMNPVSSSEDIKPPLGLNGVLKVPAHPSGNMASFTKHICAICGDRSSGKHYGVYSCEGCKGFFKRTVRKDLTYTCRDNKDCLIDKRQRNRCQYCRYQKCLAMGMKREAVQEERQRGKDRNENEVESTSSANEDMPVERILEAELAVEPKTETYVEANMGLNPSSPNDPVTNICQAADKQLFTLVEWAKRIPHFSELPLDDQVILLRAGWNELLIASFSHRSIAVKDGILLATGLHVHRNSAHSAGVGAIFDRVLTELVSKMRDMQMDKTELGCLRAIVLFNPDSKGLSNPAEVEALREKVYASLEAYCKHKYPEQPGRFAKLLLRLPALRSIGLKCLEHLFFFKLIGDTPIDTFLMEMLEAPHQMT
Nuclear receptor subfamily 1 group I member 2 (Homo sapiens), sequence (O75469 whole entry, looked up, the tested form may be a part): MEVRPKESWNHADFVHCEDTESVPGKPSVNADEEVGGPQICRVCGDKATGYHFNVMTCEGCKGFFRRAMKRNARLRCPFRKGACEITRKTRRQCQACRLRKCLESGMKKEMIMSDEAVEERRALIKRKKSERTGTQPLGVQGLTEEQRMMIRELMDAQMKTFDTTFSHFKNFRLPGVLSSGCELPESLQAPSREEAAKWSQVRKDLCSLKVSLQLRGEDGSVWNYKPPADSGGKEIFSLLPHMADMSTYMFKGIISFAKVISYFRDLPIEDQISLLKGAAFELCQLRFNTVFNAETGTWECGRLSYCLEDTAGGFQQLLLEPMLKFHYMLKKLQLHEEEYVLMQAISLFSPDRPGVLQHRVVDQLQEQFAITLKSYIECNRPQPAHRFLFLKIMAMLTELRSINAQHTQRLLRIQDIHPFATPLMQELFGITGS
Peroxisome proliferator-activated receptor gamma (Homo sapiens), sequence (P37231 whole entry, looked up, the tested form may be a part): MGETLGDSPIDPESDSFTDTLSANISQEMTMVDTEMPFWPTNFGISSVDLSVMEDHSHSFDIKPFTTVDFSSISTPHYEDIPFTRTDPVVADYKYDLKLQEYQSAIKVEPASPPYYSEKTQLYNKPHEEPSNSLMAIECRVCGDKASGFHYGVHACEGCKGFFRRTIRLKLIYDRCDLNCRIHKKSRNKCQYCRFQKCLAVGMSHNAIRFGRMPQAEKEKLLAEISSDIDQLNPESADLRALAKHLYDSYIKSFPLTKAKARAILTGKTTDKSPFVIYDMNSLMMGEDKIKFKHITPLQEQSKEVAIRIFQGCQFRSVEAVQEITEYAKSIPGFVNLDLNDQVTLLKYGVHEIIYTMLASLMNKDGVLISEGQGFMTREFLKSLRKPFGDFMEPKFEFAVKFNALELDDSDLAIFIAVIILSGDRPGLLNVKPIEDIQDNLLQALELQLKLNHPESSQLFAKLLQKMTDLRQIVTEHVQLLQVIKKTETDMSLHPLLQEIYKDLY
human RAR-related Orphan Receptor gamma (RORg), RORC (gene 6097), sequence (P51449 whole entry, looked up, the tested form may be a part): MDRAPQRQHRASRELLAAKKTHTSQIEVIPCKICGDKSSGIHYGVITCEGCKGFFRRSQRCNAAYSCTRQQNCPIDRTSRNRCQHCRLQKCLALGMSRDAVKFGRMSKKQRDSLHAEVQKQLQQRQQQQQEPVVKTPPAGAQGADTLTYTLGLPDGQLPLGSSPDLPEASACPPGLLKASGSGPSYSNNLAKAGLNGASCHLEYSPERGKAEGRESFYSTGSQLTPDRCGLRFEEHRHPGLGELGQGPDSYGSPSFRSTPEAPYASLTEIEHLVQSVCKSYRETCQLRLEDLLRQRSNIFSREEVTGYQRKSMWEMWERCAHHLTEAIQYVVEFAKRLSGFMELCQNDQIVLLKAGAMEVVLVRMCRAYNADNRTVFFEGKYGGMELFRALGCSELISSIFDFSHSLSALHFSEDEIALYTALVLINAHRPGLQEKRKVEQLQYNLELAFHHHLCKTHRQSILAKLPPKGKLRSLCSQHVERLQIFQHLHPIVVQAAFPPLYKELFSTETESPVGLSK
human Peroxisome Proliferator-activated Receptor delta (PPARd), PPARD (gene 5467), sequence (Q03181 whole entry, looked up, the tested form may be a part): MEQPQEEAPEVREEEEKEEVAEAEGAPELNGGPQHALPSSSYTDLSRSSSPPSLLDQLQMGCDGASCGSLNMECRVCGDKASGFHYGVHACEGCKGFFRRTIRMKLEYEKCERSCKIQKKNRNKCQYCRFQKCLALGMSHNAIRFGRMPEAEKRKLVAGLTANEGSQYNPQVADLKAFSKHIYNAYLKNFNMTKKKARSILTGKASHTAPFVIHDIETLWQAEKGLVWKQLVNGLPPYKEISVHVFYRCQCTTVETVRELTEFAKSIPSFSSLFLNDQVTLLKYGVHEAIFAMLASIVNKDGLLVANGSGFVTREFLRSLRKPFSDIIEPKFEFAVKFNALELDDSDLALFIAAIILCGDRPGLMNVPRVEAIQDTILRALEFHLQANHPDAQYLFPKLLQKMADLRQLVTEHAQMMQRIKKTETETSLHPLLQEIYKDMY
human RAR-related Orphan Receptor beta (RORb), RORB (gene 6096), sequence (Q92753 whole entry, looked up, the tested form may be a part): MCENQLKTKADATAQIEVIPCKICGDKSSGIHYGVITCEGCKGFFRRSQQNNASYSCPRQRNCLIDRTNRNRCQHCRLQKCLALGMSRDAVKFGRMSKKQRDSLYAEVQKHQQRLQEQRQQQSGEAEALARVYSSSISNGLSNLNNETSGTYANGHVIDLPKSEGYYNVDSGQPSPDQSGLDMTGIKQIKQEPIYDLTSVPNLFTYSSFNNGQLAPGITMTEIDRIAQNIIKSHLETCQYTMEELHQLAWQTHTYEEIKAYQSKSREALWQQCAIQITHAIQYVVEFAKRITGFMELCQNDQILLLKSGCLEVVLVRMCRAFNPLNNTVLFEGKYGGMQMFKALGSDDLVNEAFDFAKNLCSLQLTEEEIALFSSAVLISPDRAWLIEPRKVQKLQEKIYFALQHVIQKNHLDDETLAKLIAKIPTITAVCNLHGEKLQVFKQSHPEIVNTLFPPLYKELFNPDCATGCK

Consider `Cc1ccc(N)c([N+](=O)[O-])c1`, for which the compound was called inactive in test [1], in test [2], in test [3], in test [4] and in test [5].
Usually AC50 stands for the concentration at which the activity in the assay is half-maximal. Take `CC(=O)OCC(=O)[C@@]12N=C(C)O[C@@H]1C[C@H]1[C@@H]3CCC4=CC(=O)C=C[C@]4(C)[C@H]3[C@@H](O)C[C@@]12C`: the outcome in test [1], in test [2], in test [3] and in test [4] was inactive. For the same compound, the half-maximal activity concentration (AC50) in test [5] was 16.7 µM (active).
Regarding `CCCCCCCC/C=C\CCCCCCCC(=O)OCCO`, the result in test [1], in test [3] and in test [5] was inactive. The AC50 in test [2] was 4.78 µM (active).
`CC(=O)c1ccc2c(c1)CCCC2`: the call in test [1], in test [2], in test [3] and in test [5] was inactive.
In the case of `CCOC(F)(F)C(F)(F)C(F)(F)C(F)(F)F`, the call in test [1], in test [2], in test [3] and in test [5] was inactive.
Take `C=CC(C)(C)C`: the compound was called inactive in test [1], in test [2], in test [3], in test [4] and in test [5].
In the case of `Cc1cccc(N(C)C(=S)Oc2ccc3ccccc3c2)c1`, the call in test [1] and in test [5] was inactive. In addition, the AC50 is 2.88 µM (active) in test [2] and 0.337 µM (active) in test [3].
Turning to `O=C(c1ccccc1)C1CCC1`, the outcome in test [1], in test [2], in test [3], in test [6] and in test [5] was inactive.
`C=CC(C)(CCC=C(C)C)OC(=O)CC(C)C` (configuration not stated): the compound was called inactive in test [1] and in test [5]. The AC50 is 58.2 µM (active) in test [2] and 11.8 µM (active) in test [3].
In the case of `CCCCCCCC/C=C\CCCCCCCC(=O)O`, the AC50 in test [1] was 100 µM (active); in test [2] it was 18.8 µM (active). Besides, the result in test [3] and in test [5] was inactive.
For `Oc1ccc(Cl)cc1Cc1cc(Cl)ccc1O`, the result in test [1] and in test [5] was inactive. Further, the figures for the AC50 in test [2] and in test [3] were 4.51 µM (active) and 2.94 µM (active), respectively.
In the case of `CC(CC=O)CCCC(C)(C)O` (configuration not stated), the result in test [1], in test [2], in test [3], in test [6] and in test [5] was inactive.
In the case of `CC(CC=O)c1ccccc1` (configuration not stated), the call in test [1] and in test [5] was inactive. For the same compound, the AC50 is 56.2 µM (active) in test [2] and 5.22 µM (active) in test [3].
